In all, about 5,500 compounds went through this assay and about 2,000 (36%) were called active. Roughly 18% stayed inconclusive and do not appear here. No stated cut-off is given here; in the data, active means normalized growth mostly below about 0.91 (no sharp cut-off); inconclusive means no clear call, values can overlap the other calls; inactive means mostly above about 0.92. This is one part of the list.
Assay: chemical genetic growth profiling, strain panel (AID 1159580);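 further: tested at 20 µM; growth read once vehicle control cultures reached saturation at 30 °C; 1 = growth at the plate median or of vehicle wells; lower values mean less growth of the strain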
Settings: growth OD

Measured: normalized growth

CC(C)(C)NC[C@@H](O)COc1nsnc1N1CCOCC1
inactive: S. cerevisiae deletion strains, locus YJR075W, strain HOC1, hits give low values 0.995 | S. cerevisiae deletion strains, locus YKL009W, strain mrt4, hits give low values 1.03 | S. cerevisiae deletion strains, locus YKL068W, hits give low values 0.989 | S. cerevisiae deletion strains, locus YKL085W, strain MDH1 (second series), hits give low values 0.983 | S. cerevisiae deletion strains, locus YKL085W, strain MDH1, hits give low values 0.983 | S. cerevisiae deletion strains, locus YKL160W, strain elf1, hits give low values 1.01 | S. cerevisiae deletion strains, locus YKR001C, strain vps1, hits give low values 0.952 | S. cerevisiae deletion strains, locus YKR026C, strain gcn3, hits give low values 1.02 | S. cerevisiae deletion strains, locus YKR091W, strain srl3, hits give low values 1.01 | S. cerevisiae deletion strains, locus YLL001W, strain dnm1, hits give low values 1 | S. cerevisiae deletion strains, locus YLL026W, hits give low values 1.01 | S. cerevisiae deletion strains, locus YLL041C, strain sdh2, hits give low values 1.03 | S. cerevisiae deletion strains, locus YLR027C, strain aat2, hits give low values 1.01 | S. cerevisiae deletion strains, locus YLR039C, strain RIC1, hits give low values 1.01 | S. cerevisiae deletion strains, locus YLR058C, strain SHM2, hits give low values 1 | S. cerevisiae deletion strains, locus YLR102C, strain apc9, hits give low values 0.976 | S. cerevisiae deletion strains, locus YLR113W, strain HOG1, hits give low values 0.975 | S. cerevisiae deletion strains, locus YLR221C, strain rsa3, hits give low values 0.995 | S. cerevisiae deletion strains, locus YLR258W, strain gsy2, hits give low values 1.01 | S. cerevisiae deletion strains, locus YLR262C, strain YPT6 (second series), hits give low values 1.03 | S. cerevisiae deletion strains, locus YLR262C, strain YPT6, hits give low values 1.02 | S. cerevisiae deletion strains, locus YLR268W, strain sec22, hits give low values 0.961 | S. cerevisiae deletion strains, locus YLR320W, strain mms22, hits give low values 0.997 | S. cerevisiae deletion strains, locus YLR330W, strain CHS5, hits give low values 0.989 | S. cerevisiae deletion strains, locus YLR342W, strain FKS1 (second series), hits give low values 0.992 | S. cerevisiae deletion strains, locus YLR342W, strain FKS1, hits give low values 1 | S. cerevisiae deletion strains, locus YLR357W, strain rsc2, hits give low values 0.998 | S. cerevisiae deletion strains, locus YLR370C, strain arc18, hits give low values 1.02 | S. cerevisiae deletion strains, locus YLR371W, strain rom2, hits give low values 0.977 | S. cerevisiae deletion strains, locus YLR384C, strain iki3, hits give low values 1.01 | S. cerevisiae deletion strains, locus YLR418C, strain cdc73, hits give low values 1.03 | S. cerevisiae deletion strains, locus YML016C, strain PPZ1, hits give low values 0.988 | S. cerevisiae deletion strains, locus YML032C, strain rad52, hits give low values 1.01 | S. cerevisiae deletion strains, locus YML120C, strain ndi1, hits give low values 1.02 | S. cerevisiae deletion strains, locus YML124C, strain tub3, hits give low values 0.988 | S. cerevisiae deletion strains, locus YMR058W, strain fet3, hits give low values 1 | S. cerevisiae deletion strains, locus YMR078C, strain ctf18, hits give low values 0.972 | S. cerevisiae deletion strains, locus YMR125W, strain sto1, hits give low values 1.02 | S. cerevisiae deletion strains, locus YMR129W, hits give low values 1.02 | S. cerevisiae deletion strains, locus YMR205C, strain PFK2, hits give low values 1.02 | S. cerevisiae deletion strains, locus YMR223W, strain ubp8, hits give low values 1.02 | S. cerevisiae deletion strains, locus YMR231W, strain pep5, hits give low values 1.01 | S. cerevisiae deletion strains, locus YMR263W, strain SAP30, hits give low values 0.997 | S. cerevisiae deletion strains, locus YMR307W, strain GAS1, hits give low values 0.921 | S. cerevisiae deletion strains, locus YNL067W, strain RPL9B, hits give low values 0.999 | S. cerevisiae deletion strains, locus YNL071W, strain lat1, hits give low values 1.01 | S. cerevisiae deletion strains, locus YNL153C, strain GIM3, hits give low values 0.988 | S. cerevisiae deletion strains, locus YNL183C, strain NPR1, hits give low values 0.934 | S. cerevisiae deletion strains, locus YNL209W, strain ssb2, hits give low values 1.02 | S. cerevisiae deletion strains, locus YNL233W, strain BNI4, hits give low values 0.973 | S. cerevisiae deletion strains, locus YNL248C, strain rpa49, hits give low values 1.02 | S. cerevisiae deletion strains, locus YNL250W, strain rad50, hits give low values 0.969 | S. cerevisiae deletion strains, locus YNL271C, strain bni1, hits give low values 0.985 | S. cerevisiae deletion strains, locus YNL298W, strain CLA4, hits give low values 0.993 | S. cerevisiae deletion strains, locus YNL307C, strain MCK1, hits give low values 0.974 | S. cerevisiae deletion strains, locus YNL322C, strain KRE1 (second series), hits give low values 1 | S. cerevisiae deletion strains, locus YNL322C, strain KRE1, hits give low values 0.993 | S. cerevisiae deletion strains, locus YNR049C, strain mso1, hits give low values 1.01 | S. cerevisiae deletion strains, locus YNR052C, strain pop2, hits give low values 0.994 | S. cerevisiae deletion strains, locus YOL006C, strain TOP1, hits give low values 0.993 | S. cerevisiae deletion strains, locus YOL012C, strain htz1 0.711 | S. cerevisiae deletion strains, locus YOL147C, strain pex11, hits give low values 0.993 | S. cerevisiae deletion strains, locus YOR001W, strain rrp6, hits give low values 1.02 | S. cerevisiae deletion strains, locus YOR061W, strain CKA2, hits give low values 1 | S. cerevisiae deletion strains, locus YOR069W, strain VPS5, hits give low values 0.99 | S. cerevisiae deletion strains, locus YOR070C, strain gyp1, hits give low values 1.01 | S. cerevisiae deletion strains, locus YOR080W, strain dia2, hits give low values 1.02 | S. cerevisiae deletion strains, locus YOR083W, strain WHI5, hits give low values 0.981 | S. cerevisiae deletion strains, locus YOR106W, strain vam3, hits give low values 1.03 | S. cerevisiae deletion strains, locus YOR136W, strain idh2, hits give low values 0.988 | S. cerevisiae deletion strains, locus YOR144C, strain elg1, hits give low values 0.982 | S. cerevisiae deletion strains, locus YOR184W, strain ser1, hits give low values 0.989 | S. cerevisiae deletion strains, locus YOR231W, strain MKK1, hits give low values 0.988 | S. cerevisiae deletion strains, locus YOR265W, strain rbl2, hits give low values 1.02 | S. cerevisiae deletion strains, locus YOR270C, strain vph1, hits give low values 1.04 | S. cerevisiae deletion strains, locus YOR290C, strain snf2, hits give low values 1.01 | S. cerevisiae deletion strains, locus YOR316C, strain cot1, hits give low values 0.978 | S. cerevisiae deletion strains, locus YPL051W, strain arl3, hits give low values 1.01 | S. cerevisiae deletion strains, locus YPL078C, strain atp4, hits give low values 1.01 | S. cerevisiae deletion strains, locus YPL106C, strain sse1, hits give low values 0.994 | S. cerevisiae deletion strains, locus YPL240C, strain hsp82, hits give low values 1.02 | S. cerevisiae deletion strains, locus YPL241C, strain CIN2, hits give low values 0.992 | S. cerevisiae deletion strains, locus YPL256C, strain CLN2, hits give low values 0.984 | S. cerevisiae deletion strains, locus YPR119W, strain clb2, hits give low values 0.983 | S. cerevisiae deletion strains, locus YPR141C, strain kar3, hits give low values 0.973 | S. cerevisiae deletion strains, locus YPR163C, strain tif3, hits give low values 0.982 | S. cerevisiae deletion strains, locus YPR167C, strain met16, hits give low values 0.989 | S. cerevisiae deletion strains, strain wtn01, hits give low values 0.943 | S. cerevisiae strains, strain wild type, hits give low values 0.994

— PubChem BioAssay AID1159580 (chemical genetic matrix, 2015)
